Measured values from PubChem BioAssay.
Activity calls are given as the source filed them.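 How the source made its calls, unless noted: active means fluorescence slope after compound addition differing from the mean of all screened samples at 99.7% confidence, in either direction; inactive means the rest.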

Assays:
[1] = inhibitors of TNFa-induced NFkB p65 translocation, primary screen, imaging, HUVEC, MLSMR starter and 10KST1 sets (AID 438;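 active means inhibition above 20% together with a positive visual image hit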;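 further: compound added about 3h40 before a 20 min TNFalpha stimulation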;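 on inhibition: signal is the nuclear over cytoplasmic p65 intensity ratio per well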); settings: HUVEC TNFa-induced p65 nuclear translocation; cell count: measured here: nuclei count (cytotoxicity indicator), at 2.08 µM; inhibition: at 2 µM, stronger effect = higher value, 0% TNFa-plus-vehicle, 100% no-TNFa wells
[2] = reduction of polyQ htt aggregates in cells – imaging, exon1htt(103Q)mCFP cells, high-content imaging, primary screen (AID 483;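 active means visual image review flags a hit and inhibition of aggregation exceeds 20%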;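 further: compound exposure lasted 3 days before fixation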;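 on nuclei count: percent of the per-plate median nuclei count of sample wells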); settings: exon1htt(103Q)mCFP cell line, aggregate imaging, at 2 µM; inhibition of aggregation: stronger effect = higher value; nuclei count: measured here: cell count, toxicity
[3] = endothelial E-selectin expression blockers – imaging, HUVEC, immunofluorescence, MLSMR starter and 10KST1 sets, primary screen (AID 487;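 active means visually confirmed hit in the image check and inhibition above 20%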;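 on inhibition: signal is fraction of cell area covered by stained E-selectin grains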;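 on nuclei count: 100% = median nuclei count of all wells on the same plate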); settings: HUVEC TNFalpha-induced E-selectin immunofluorescence imaging, at 2 µM; inhibition: stronger effect = higher value; nuclei count: measured here: cell number, toxicity
[4] = target: Voltage-gated potassium channel subunit beta-2 (Rattus norvegicus) (UniProt P62483); experiment: inhibitors of rat Kvbeta2 reductase activity – biochemical, NADPH fluorescence, primary screen (AID 622;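 active means fluorescence slope higher than the sample average by over 3 SD, cut at about -0.22 in these data, passing the limit was not always enough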;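 further: slope of raw intensity against log time taken from 70 to 1610 s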); settings: recombinant KvBeta, 4-cyanobenzaldehyde reduction, at 10 µM, stronger effect = higher value
Chain of Voltage-gated potassium channel subunit beta-2 (Rattus norvegicus) (P62483 whole entry, looked up): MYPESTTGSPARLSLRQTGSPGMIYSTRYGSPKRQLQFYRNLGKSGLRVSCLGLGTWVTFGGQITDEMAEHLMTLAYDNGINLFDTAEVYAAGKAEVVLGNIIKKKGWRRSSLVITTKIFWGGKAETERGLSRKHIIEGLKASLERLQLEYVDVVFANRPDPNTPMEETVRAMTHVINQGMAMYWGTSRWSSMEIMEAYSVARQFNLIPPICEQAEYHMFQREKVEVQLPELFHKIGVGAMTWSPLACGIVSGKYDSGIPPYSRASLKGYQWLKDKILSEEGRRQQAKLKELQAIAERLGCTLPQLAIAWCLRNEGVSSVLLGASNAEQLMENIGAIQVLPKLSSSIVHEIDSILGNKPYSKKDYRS

[5] = target: Voltage-gated potassium channel subunit beta-2 (Rattus norvegicus) (UniProt P62483); experiment: enhancers of rat Kvbeta2 NADPH turnover – biochemical, NADPH fluorescence, primary screen (AID 623;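 active means NADPH fluorescence slope more negative than the mean of all samples by about 3 SD, 99.7% confidence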;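 further: fluorescence intensity change per second fitted from 20 to 320 s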); settings: Recombinant KvBeta, NADPH fluorescence decrease slope, 10 min; at 10 µM; stronger effect = lower value
[6] = target: Alpha-2C adrenergic receptor (Homo sapiens) (UniProt P18825); experiment: compounds altering alpha2C-coupled GIRK flux – cell-based, HEK293 alpha2C/GIRK1/2, thallium flux, primary screen (AID 624); settings: thallium flux BTC fluorescence, at 10 µM, actives lie on both sides;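 further: slope of fluorescence ratio to pre-addition baseline per second over 15 to 24 s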
Chain of Alpha-2C adrenergic receptor (Homo sapiens) (P18825 whole entry, looked up): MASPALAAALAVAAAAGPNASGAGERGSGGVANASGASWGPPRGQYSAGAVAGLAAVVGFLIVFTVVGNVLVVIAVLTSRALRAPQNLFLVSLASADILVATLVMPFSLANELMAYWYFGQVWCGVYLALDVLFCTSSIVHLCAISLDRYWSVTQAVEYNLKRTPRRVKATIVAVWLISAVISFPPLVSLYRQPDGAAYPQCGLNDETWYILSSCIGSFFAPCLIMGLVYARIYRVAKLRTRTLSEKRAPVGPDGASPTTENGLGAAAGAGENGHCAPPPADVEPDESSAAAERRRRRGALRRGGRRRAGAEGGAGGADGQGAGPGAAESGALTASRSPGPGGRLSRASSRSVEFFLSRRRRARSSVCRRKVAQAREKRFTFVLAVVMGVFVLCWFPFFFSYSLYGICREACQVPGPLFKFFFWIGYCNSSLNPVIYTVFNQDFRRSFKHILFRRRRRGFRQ

[7] = blockers of RIG-like receptor reporter activation – cell-based, Sendai virus stimulus, luciferase, 10K MLSCN set, TLR/RLR signaling modifier project, primary screen (AID 602276;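 active means inhibition at or above 50% at 10 µM; inactive means inhibition below 50%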;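 further: firefly luciferase from ISG56 promoter only with Renilla not read in this screen; 0% = Sendai virus plus DMSO and 100% = medium plus DMSO without virus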); settings: HEK293 RL24 IRF3 luciferase reporter, at 10 µM, stronger effect = higher value
[8] = TLR3 IRF3 reporter activation blockers – cell-based, poly I:C stimulus, luciferase, 10K MLSCN set, primary screen (AID 602277;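 active means inhibition of the reporter signal at or above 50%; inactive means inhibition below 50%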); settings: HEK293-TLR3 RL24 IRF3 luciferase reporter, at 10 µM, stronger effect = higher value

Nn1c(SCc2csc(-c3ccccc3)n2)nnc1-c1cccs1
cell count [1]: 387
inhibition [1]: -14% (inactive)
inhibition of aggregation [2]: -10.8% (inactive)
nuclei count [2]: 93.3%
inhibition [3]: -37.9% (inactive)
nuclei count [3]: 116%
fluorescence slope [4]: -0.454 (inactive)
NADPH fluorescence slope [5]: -7.1e-06 (inactive)
slope [6]: 0.00728 (inactive)
inhibition [7]: 31% (inactive)
inhibition [8]: 30.9% (inactive)

CCOC(=O)C1=C(O)C(=O)N(c2ccc(S(N)(=O)=O)cc2)C1c1ccccc1 (configuration not stated)
cell count [1]: 431
inhibition [1]: -0.4% (inactive)
inhibition of aggregation [2]: -10.8% (inactive)
nuclei count [2]: 108%
inhibition [3]: -31.8% (inactive)
nuclei count [3]: 117%
fluorescence slope [4]: -0.61 (inactive)
NADPH fluorescence slope [5]: -1.5e-05 (inactive)
slope [6]: 0.00391 (inactive)
inhibition [7]: 2.23% (inactive)
inhibition [8]: -14.6% (inactive)

CC1=Nn2c(nnc2-c2ccccn2)SC1
cell count [1]: 378
inhibition [1]: 4.8% (inactive)
inhibition of aggregation [2]: -0.1% (inactive)
nuclei count [2]: 68.5%
inhibition [3]: -158% (inactive)
nuclei count [3]: 198%
fluorescence slope [4]: -0.443 (inactive)
NADPH fluorescence slope [5]: -4.3e-05 (inactive)
slope [6]: 0.00557 (inactive)
inhibition [7]: 7.81% (inactive)
inhibition [8]: 11.5% (inactive)

Cc1occc1-c1nnc(SCC(=O)c2ccc(F)cc2)n1Cc1ccco1
cell count [1]: 370
inhibition [1]: 5% (inactive)
inhibition of aggregation [2]: 21.2% (inactive)
nuclei count [2]: 87.3%
inhibition [3]: -42.8% (inactive)
nuclei count [3]: 107%
fluorescence slope [4]: -0.393 (inactive)
NADPH fluorescence slope [5]: 2e-06 (inactive)
slope [6]: 0.00656 (inactive)
inhibition [7]: 9.07% (inactive)
inhibition [8]: 12% (inactive)

CCOc1cc(/C=N/n2cnnc2)cc(Br)c1O
cell count [1]: 819
inhibition [1]: 4.2% (inactive)
inhibition of aggregation [2]: -15.3% (inactive)
nuclei count [2]: 100%
inhibition [3]: -30.9% (inactive)
nuclei count [3]: 124%
fluorescence slope [4]: -0.381 (inactive)
NADPH fluorescence slope [5]: -4.4e-06 (inactive)
slope [6]: 0.00481 (inactive)
inhibition [7]: 13.1% (inactive)
inhibition [8]: 7.19% (inactive)

COc1ccc(S(=O)(=O)N2CCN(CC(=O)Nc3ccc(C)c(F)c3)CC2)cc1
cell count [1]: 339
inhibition [1]: -8.1% (inactive)
inhibition of aggregation [2]: -0.4% (inactive)
nuclei count [2]: 115%
inhibition [3]: -4.2% (inactive)
nuclei count [3]: 80.5%
fluorescence slope [4]: -0.518 (inactive)
NADPH fluorescence slope [5]: 1.2e-05 (inactive)
slope [6]: 0.00517 (inactive)
inhibition [7]: 18.5% (inactive)
inhibition [8]: 23.8% (inactive)

Cc1c(Cl)cnc(NC(=O)COC(=O)C(NC(=O)c2ccco2)C(C)C)c1Cl (configuration not stated)
cell count [1]: 362
inhibition [1]: 7.4% (inactive)
inhibition of aggregation [2]: -2.1% (inactive)
nuclei count [2]: 80.5%
inhibition [3]: -17.2% (inactive)
nuclei count [3]: 112%
fluorescence slope [4]: -0.584 (inactive)
NADPH fluorescence slope [5]: -3.9e-05 (inactive)
slope [6]: 0.00552 (inactive)
inhibition [7]: 6.87% (inactive)
inhibition [8]: 5.64% (inactive)
